Sampled rows, rich in hits. Any-hit rate of the full collection: about 3%.
CHT inh: inhibits the human high affinity choline transporter | CHT-expressing cells, membrane potential dye, choline response; stronger effect = lower value | B-score at 10 µM | Q9GZV3 | AID 488975 | hit rate 0.86% among 310,000;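 active = B-score over 3 SD under the library average, and starting fluorescence ratio not unusually high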;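 note: choline stimulus applied at its EC90 after an EC20 pre-addition; B-score computed on integrated fluorescence ratio after choline addition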
Target sequence (Q9GZV3 whole entry, looked up): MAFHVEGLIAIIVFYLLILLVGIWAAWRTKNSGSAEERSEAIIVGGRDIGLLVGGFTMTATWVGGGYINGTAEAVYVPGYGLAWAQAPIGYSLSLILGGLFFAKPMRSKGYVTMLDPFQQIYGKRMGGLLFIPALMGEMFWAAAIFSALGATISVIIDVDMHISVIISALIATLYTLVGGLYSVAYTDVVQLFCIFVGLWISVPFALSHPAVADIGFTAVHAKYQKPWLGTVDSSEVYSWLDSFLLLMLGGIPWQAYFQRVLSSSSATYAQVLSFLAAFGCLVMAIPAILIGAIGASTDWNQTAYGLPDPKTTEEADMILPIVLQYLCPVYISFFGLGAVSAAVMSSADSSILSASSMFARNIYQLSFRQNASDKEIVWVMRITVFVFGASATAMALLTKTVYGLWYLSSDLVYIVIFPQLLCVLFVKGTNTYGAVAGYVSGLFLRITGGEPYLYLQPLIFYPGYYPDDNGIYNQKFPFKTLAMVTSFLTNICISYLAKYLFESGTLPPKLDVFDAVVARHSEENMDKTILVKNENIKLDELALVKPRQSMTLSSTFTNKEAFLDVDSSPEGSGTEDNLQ
A1 inh: inhibitors of the anti-apoptotic protein A1, read as caspase activation; hit rate 0.066% among 330,000; caspase activation, % (no concentration beside the values); MEF A1-2A-BIM cells, Caspase-Glo 3/7 luminescence, 3 h; percent of clofoctol response, vehicle zero;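 active = over half of replicate activation scores above 10%, or exactly half above 10 with the replicate mean above 10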
NLRP3 yeast inh: NALP3 inhibition in yeast; inhibition, % at 10 µM; hit rate 0.39% among 330,000; Yeast reconstituted NLRP3/ASC/caspase-1, beta-gal luminescence, 24 h; AID 2825;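 active = inhibition of 50% or more; inactive = inhibition below 50%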;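 note: plate controls were induced DMSO wells for no effect and uninduced yeast grown without galactose for full effect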
Mot1-301 SUMO: inhibitors of SUMOylation pathway: yeast Mot1-301 growth rescue; S. cerevisiae Mot1-301 growth rescue, ATP luminescence, 38.5C; percent above DMSO median, 100 means doubled; growth rescue, % at 18.8 µM; hit rate 1% among 320,000;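 active = every valid replicate shows activation above 250% relative to neutral control wells; inactive = the rest, any valid replicate at or below 250%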;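 note: OY570 slx delta 5 strain wells were the positive control but not used for scaling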
NALP1 yeast inh: NALP1 inhibition; S. cerevisiae NALP1/ASC/caspase-1 growth, X-gal OD620, 72 h; inhibition, % at 10 µM; hit rate 0.61% among 280,000; AID 2071; in the data active = inhibition mostly above about 24%, no sharp cut-off; inactive = mostly below about 32%
CHT allo act: human CHT allosteric activation; B-score at 10 µM; hit rate 0.49% among 310,000; AID 488977; CHT-expressing cells, membrane potential dye, choline EC20; stronger effect = higher value; LV-AA mutant CHT in HEK293 cells;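 active = initial fluorescence not abnormally high and integrated response B-score, plate-corrected, over 3 SD above library mean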
An asterisk follows results filed as active; i = inactive; . = no result given.

SMILES | CHT inh | A1 inh | NLRP3 yeast inh | Mot1-301 SUMO | NALP1 yeast inh | CHT allo act
CCn1c(C)nc2cc(C(=O)OC)ccc21 | i | 0 | 13 | -7 | 9 | i
COc1ccc(OC)c2c1C(=O)C(Cl)=C(Cl)C2=O | i | -3 | 36 | 50 | 39* | i
O=C(NC1CC1)c1cc2cc(Br)ccc2s1 | i | 0 | 21 | 397 | 30* | i
Cc1onc(-c2c(Cl)cccc2Cl)c1C(=O)NNc1ccccc1 | i | 1 | 29 | 318* | 18 | i
O=S(=O)(Nc1ccc(-c2ccc3nncn3n2)cc1)c1cccc(F)c1 | i | 0 | 8 | -26 | . | i
CCCCNCCOCCOc1ccc(F)cc1 | i | 0 | 21 | 304* | 5 | i
CN(CCC1CCOCC1)C(=O)c1cc(COc2c(F)cccc2F)on1 | i | -1 | 4 | -14 | 2 | i
O=S(=O)(c1ccc(N2CCN(S(=O)(=O)c3ccccc3)CC2)nc1)N1CCCC1 | i | 0 | 5 | -5 | -24 | i
Cc1oc2cc3oc(=O)c(CCC(=O)N4C[C@H]5C[C@@H](C4)c4cccc(=O)n4C5)c(C)c3cc2c1C | i | -1 | 9 | -10 | 1 | i
COc1ccc(NCC(=O)NN=C2CCS(=O)(=O)c3ccc(F)cc32)cc1 | . | 0 | 10 | 2 | . | .
CC(C)C[C@H](N)C(=O)N1CCC(C(=O)N[C@H](C(=O)NC(C)c2ccccc2)C(C)C)CC1 (some centres undefined) | i | 1 | -7 | 788* | 19 | i
COc1ccc(/C=N/NC(=O)c2cccc(C(=O)N/N=C/c3ccc(OC)cc3)n2)cc1 | i | 0 | 18 | 306* | 4 | i
COc1ccc(-[n+]2c(C)cc(/C=C3\Sc4ccccc4N3C)cc2C)cc1 | i | -2 | 12 | 8 | 28* | i
CN(C)CCN(C(=O)/C=C/c1cccs1)c1nc2ccc(F)cc2s1 | i | 0 | 34 | -16 | 54* | i
CCCC(=O)c1cc2c(cc1NC(=O)c1cccs1)OCCO2 | i | -1 | -15 | -15 | 27* | i
CCOc1ccc(OCCCCNCCN)cc1 | i | 1 | 7 | 2 | -8 | i
Cc1ccc(-c2c(C(=O)O)c(C(=O)O)c3n2CCC3)cc1 | i | 0 | -4 | 32 | -15 | i
CN(C(=O)CN1C(=O)S/C(=C\c2ccc(Cl)cc2)C1=O)C1CCS(=O)(=O)C1 (centres undefined) | i | 1 | 10 | -8 | 33 | i
CCCCN(C(=O)c1cccc(S(=O)(=O)N2CCN(C)CC2)c1)c1c(N)n(CCC)c(=O)[nH]c1=O | i | 0 | 16 | 7 | . | i
CCN(CC)c1ccc(C=NCCc2ccc(S(N)(=O)=O)cc2)cc1 | i | 3 | 7 | -17 | 11 | i
CC(NC(=O)COC(=O)CCN1C(=O)C2CC=CCC2C1=O)c1ccc(Br)cc1 (centres undefined) | . | 2 | 1 | 4 | . | .
Fc1ccc(Cn2ccc(-c3cnc(-c4ccccc4)s3)n2)cc1 | i | -2 | 23 | 12 | -13 | i
O=C(CCC(=O)c1cccs1)NCc1ccccc1Cl | . | 0 | 13 | 39 | . | .
COc1ccc2sc(N(CCCN(C)C)C(=O)c3ccc(S(=O)(=O)N4CCc5ccccc5C4)cc3)nc2c1 | i | 28* | 33 | -26 | . | i
Cc1ccc(S(=O)(=O)c2nnn3c2nc(NC2CCN(Cc4ccccc4)CC2)c2ccccc23)cc1C | i | 1 | 23 | 12 | 13 | i
SMILES | CHT inh | A1 inh | NLRP3 yeast inh | Mot1-301 SUMO | NALP1 yeast inh | CHT allo act
Cc1nn(-c2ccccc2)c(Cl)c1CN(C(=O)CCl)c1ccc(Cl)cc1 | i | 6.2* | . | 88 | -16 | i
CCOC(=O)N1CCN(S(=O)(=O)c2ccc(OCC(=O)OC)c(Cl)c2)CC1 | i | 0 | 0 | 287* | 9 | i
COc1ccc(S(=O)(=O)N(C)c2ccc(C(=O)Nc3c(C)n(C)n(-c4ccccc4)c3=O)cc2)cc1 | i | 0 | 17 | -4 | -2 | i
Cc1ccc(NC(=O)c2ccc(NCC3CCCO3)c([N+](=O)[O-])c2)cc1Cl (centres undefined) | i | 8.2* | 5 | 102 | 4 | i
COc1ccc(CNC(=O)COC(=O)c2cccn2C)cc1 | . | -3 | 2 | -15 | . | .
O=S(=O)(NCCc1ccccc1)c1ccc(Br)cc1 | i | -1 | 14 | -19 | 19 | i
Cc1ccc(-c2nc(NC(=O)c3nn(C)cc3[N+](=O)[O-])sc2C)cc1 | i | 11* | 26 | -18 | 12 | i
